# Experimental data from PubChem BioAssay.
# The source made the active and inactive calls.
# What was measured:
# [1] = anti-His antibody binders, primary screen, artefact control for SMM control protein annotation, biochemical, small-molecule microarray, 635 nm fluorescence (AID 1128); conditions: anti-His Alexa647 antibody binding, higher = more signal;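 further: score merges feature fluorescence with signal-to-noise for each printed compound spot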
# [2] = tested on: Human papillomavirus type 1a E7 protein (residues 1-88); experiment: HPV1a E7 small-molecule binders, primary screen, biochemical, small-molecule microarray, residues 1-88, 635 nm (AID 1129); conditions: small-molecule microarray binding, fluorescence 635 nm; higher = more signal
# [3] = molecular target: Focal adhesion kinase 1 (Homo sapiens) (UniProt Q05397); experiment: small-molecule microarray binders of FAK, primary screen, biochemical, 635/667 nm fluorescence, BSA, DTT (AID 1130); conditions: PTK2 binding, 635 nm fluorescence, higher = more signal;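 further: composite of spot emission at 667 nm and signal to noise over triplicate slides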
# Chain of Focal adhesion kinase 1 (Homo sapiens) (Q05397 whole entry, looked up): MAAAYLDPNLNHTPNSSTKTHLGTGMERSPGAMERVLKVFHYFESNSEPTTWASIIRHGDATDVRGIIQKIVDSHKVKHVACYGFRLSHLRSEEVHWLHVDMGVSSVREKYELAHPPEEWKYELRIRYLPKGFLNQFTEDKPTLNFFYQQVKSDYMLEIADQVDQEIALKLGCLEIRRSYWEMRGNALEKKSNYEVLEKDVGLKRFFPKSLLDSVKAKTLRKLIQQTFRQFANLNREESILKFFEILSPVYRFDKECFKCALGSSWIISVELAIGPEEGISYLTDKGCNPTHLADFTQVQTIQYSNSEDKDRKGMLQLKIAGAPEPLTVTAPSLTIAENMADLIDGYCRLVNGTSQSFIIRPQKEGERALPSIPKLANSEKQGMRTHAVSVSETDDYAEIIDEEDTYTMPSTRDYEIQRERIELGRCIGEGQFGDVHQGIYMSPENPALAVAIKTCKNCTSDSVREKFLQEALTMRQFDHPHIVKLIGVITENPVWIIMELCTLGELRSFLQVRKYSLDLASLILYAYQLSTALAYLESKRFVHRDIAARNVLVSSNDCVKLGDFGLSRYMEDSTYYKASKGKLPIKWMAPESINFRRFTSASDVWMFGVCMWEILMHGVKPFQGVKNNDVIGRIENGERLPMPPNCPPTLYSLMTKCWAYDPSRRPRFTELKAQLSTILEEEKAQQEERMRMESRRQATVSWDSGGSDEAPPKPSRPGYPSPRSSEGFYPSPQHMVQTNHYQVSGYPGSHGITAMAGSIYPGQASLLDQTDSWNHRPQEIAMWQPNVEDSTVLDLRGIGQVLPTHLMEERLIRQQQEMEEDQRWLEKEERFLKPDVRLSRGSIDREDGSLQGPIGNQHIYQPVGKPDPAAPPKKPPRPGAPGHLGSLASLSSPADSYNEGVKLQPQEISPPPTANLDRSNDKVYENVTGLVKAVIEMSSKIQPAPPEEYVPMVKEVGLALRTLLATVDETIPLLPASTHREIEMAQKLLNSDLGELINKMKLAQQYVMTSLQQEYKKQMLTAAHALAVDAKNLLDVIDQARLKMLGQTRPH
# [4] = tested on: Fibrinogen (Alexa647-labelled); experiment: fibrinogen binders on compound microarrays, profiling panel, artefact control for SMM control-protein annotation, biochemical, small-molecule microarray, 635/667 nm fluorescence (AID 1131); conditions: fibrinogen-A647 binding fluorescence, higher = more signal;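 further: z-score merges 667 nm fluorescence with per-spot signal-to-noise over triplicate slides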
# [5] = molecular target: Follistatin (Homo sapiens) (UniProt P19883); experiment: follistatin binders on small-molecule microarrays, primary screen, biochemical, small-molecule microarray, 635/667 nm fluorescence (AID 1132); conditions: FST binding, 635 nm fluorescence, higher = more signal
# Chain of Follistatin (Homo sapiens) (P19883 whole entry, looked up): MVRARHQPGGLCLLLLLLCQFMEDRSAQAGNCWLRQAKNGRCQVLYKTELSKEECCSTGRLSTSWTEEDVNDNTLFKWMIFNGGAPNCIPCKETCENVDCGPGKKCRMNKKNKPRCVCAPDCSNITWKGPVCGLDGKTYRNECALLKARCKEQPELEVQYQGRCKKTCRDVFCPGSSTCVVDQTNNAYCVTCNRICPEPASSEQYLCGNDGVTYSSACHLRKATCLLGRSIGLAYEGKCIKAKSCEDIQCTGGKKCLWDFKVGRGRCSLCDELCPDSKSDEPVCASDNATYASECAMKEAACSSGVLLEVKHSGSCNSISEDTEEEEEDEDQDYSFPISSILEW
# [6] = molecular target: Fibroblast growth factor 2 (Homo sapiens) (UniProt P09038); experiment: FGF2 binders on small-molecule microarrays, primary screen, biochemical, small-molecule microarray, 635/667 nm fluorescence (AID 1133); conditions: small-molecule microarray binding, FGF2, fluorescence 635/667; higher = more signal
# Chain of Fibroblast growth factor 2 (Homo sapiens) (P09038 whole entry, looked up): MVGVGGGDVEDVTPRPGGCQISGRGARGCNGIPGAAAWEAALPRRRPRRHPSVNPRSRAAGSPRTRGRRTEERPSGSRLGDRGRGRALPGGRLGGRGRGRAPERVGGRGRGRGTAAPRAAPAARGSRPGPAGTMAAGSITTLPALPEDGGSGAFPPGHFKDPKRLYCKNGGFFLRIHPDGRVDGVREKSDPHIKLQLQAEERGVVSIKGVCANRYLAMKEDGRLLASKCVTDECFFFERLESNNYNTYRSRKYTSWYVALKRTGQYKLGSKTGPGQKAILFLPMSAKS
# [7] = mitochondrial membrane potential change in A549 cells, profiling panel, cell-based, JC-1 fluorescence, basal, 24 h, 100 nL (AID 1138); conditions: higher = more signal;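 further: A549 lung adenocarcinoma cells under basal conditions with no added stimulus; test concentration not given here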
# [8] = tested on: Lefty1; experiment: Lefty1 binders on small-molecule microarrays, primary screen, biochemical, small-molecule microarray, 635/667 nm fluorescence (AID 1139); conditions: small-molecule microarray binding, fluorescence 635/667; higher = more signal
# [9] = tested on: wheat germ agglutinin (Triticum aestivum), Alexa647-labelled; experiment: wheat germ agglutinin binders on compound microarrays, profiling panel, artefact control for SMM control-protein annotation, biochemical, small-molecule microarray, 635/667 nm fluorescence (AID 1140); conditions: WGA-A647 binding, 635 nm fluorescence, higher = more signal;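 further: score merges 667 nm feature emission with signal to noise over triplicate slides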
# [10] = molecular target: Luciferin 4-monooxygenase (Photinus pyralis) (UniProt P08659); experiment: firefly luciferase enzyme inhibitors, primary screen, biochemical, luminescence, purified enzyme, 2006 set (AID 1141); conditions: SteadyGlo luminescence, 30 min, higher = more signal, called active from +8 up or from −8 down;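 further: cell-free assay with purified firefly luciferase at 100 ng per well in PBS; test concentration not given here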
# Chain of Luciferin 4-monooxygenase (Photinus pyralis) (P08659 whole entry, looked up): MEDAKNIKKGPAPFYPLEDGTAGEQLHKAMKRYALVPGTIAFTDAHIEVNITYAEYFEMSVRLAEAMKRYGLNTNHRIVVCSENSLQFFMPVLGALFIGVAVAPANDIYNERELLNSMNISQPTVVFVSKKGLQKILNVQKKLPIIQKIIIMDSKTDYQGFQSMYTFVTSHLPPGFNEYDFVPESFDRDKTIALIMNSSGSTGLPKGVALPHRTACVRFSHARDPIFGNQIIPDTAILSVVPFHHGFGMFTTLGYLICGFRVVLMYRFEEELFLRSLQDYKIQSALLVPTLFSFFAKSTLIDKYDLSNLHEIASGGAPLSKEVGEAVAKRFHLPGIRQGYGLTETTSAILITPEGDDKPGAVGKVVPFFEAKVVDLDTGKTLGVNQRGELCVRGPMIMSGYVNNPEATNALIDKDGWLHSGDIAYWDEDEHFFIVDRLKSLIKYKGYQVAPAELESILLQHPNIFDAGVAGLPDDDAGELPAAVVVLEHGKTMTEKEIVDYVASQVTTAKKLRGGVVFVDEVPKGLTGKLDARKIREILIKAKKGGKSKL
SMILES,composite z-score [1],composite z-score [2],composite z-score [3],composite z-score [4],composite z-score [5],composite z-score [6],z-score [7],composite z-score [8],composite z-score [9],z-score [10]
CCC(=O)[C@]12O[C@@]3([C@@H]4C(=O)OCC[C@@H]41)N(Cc1ccccc1)C(C)=C(C(=O)OC)[C@@H](c1ccccc1)N3C2=O,-0.97,-2.31,0.0625,-1.35,-0.65,-0.715,1.27,0.197,-0.803,-1.36 (inactive)
C=CCN1C(=O)[C@@]2(O[C@@H](CCn3cc([C@H](O)c4ccccc4)nn3)[C@H]([Si](C)(C)c3ccc(OC)cc3)[C@H]2C)c2cc(N3CCOC3=O)ccc21,1.34,1.16,0.533,-0.285,0.0302,0.0085,0.899,-0.192,-0.605,-0.731 (inactive)
O=[N+]([O-])c1ccc(C[n+]2ccc3ccc(O)cc3c2)o1,0.0131,0.275,0.326,0.596,1.04,0.227,1.25,0.392,1.12,-2 (inactive)
Cc1cc(C)c(C(O)C2C=CC3C(=O)N(C)C(=O)C3N2N2CCCCC2)c(C)c1 (stereo not given),2.16,1.18,-0.193,0.985,1.28,0.994,0.85,-0.0675,0.799,0.915 (inactive)
COCCOC(=O)N1C(=O)[C@@]2(c3cc(C#CC4(O)CCCCCC4)ccc31)[C@H](C(=O)N1CCCCCCC1)[C@H]1C(=O)O[C@H](c3ccccc3)[C@H](c3ccccc3)N1[C@@H]2c1ccc(O)cc1,1.25,1.22,0.646,0.72,1.48,0.536,0.208,1.08,1.38,-1.27 (inactive)
CC(C)(C)OC(=O)CC[C@@]1(C(=O)NCc2ccccc2)N=C(c2ccc(OCCCO)cc2)O[C@@H]1c1ccccc1,2.76,1.25,1.18,0.966,1.16,0.244,0.614,0.353,1.53,-1.54 (inactive)
CN1CCC(CCCO)=CC1C1CC1 (stereo not given),0.346,-0.256,-0.233,-0.146,0.803,0.923,0.949,1.12,-0.59,-0.703 (inactive)
CCOC(=O)C[C@H]1[C@H](OC(=O)Cc2ccc3c(c2)OCO3)[C@@H](NC(=O)c2ccc3ccccc3c2)c2cc(OCCCO)ccc2N1C(=O)Cc1ccc(OC)cc1,-0.708,0.836,0.211,0.561,0.413,0.441,0.751,0.55,0.353,-0.953 (inactive)
C=CC(=O)O[C@@H](Cc1ccccc1)[C@H]1C2C=CCCC=C2CN1Cc1cccc(Cl)c1 (stereo not given in full),-0.0091,-2.16,-0.426,-0.327,-0.14,-0.344,1.77,-0.697,-0.346,-1.52 (inactive)
O=C1c2ccccc2[C@](Cc2ccccc2I)(C(=O)O)[C@H](c2ccc(CO)cc2)N1C1CCCCC1,1.52,1.24,0.398,0.801,1.33,1.06,-0.254,0.4,1.13,-0.757 (inactive)
Cc1ccc(S(=O)(=O)c2cc3oc2CC[C@@H](CO)NC(=O)N(C)Cc2cn(nn2)C[C@H](Cc2ccccc2)NC3=O)cc1,3.02,-0.157,2.07,0.814,-0.0009,0.108,1.95,-0.442,-0.0961,-1.53 (inactive)
CO[C@H]1COC(=O)CC=C[C@H](C)[C@@H](OC)COC(=O)[C@H](Cc2ccccc2)NC(=O)CC=C[C@@H]1C,-1.1,-2.59,0.264,-1.23,1.42,1.34,1.39,1.59,-0.324,-1.06 (inactive)
C=CCNC(=O)[C@H]1[C@@H]2C(=O)O[C@@H](c3ccccc3)[C@@H](c3ccccc3)N2[C@@H](c2ccccc2OCCO)[C@]12C(=O)N(C(=O)OCCOC)c1ccc(C#CCC(C(=O)OC)C(=O)OC)cc12,2.1,1.2,0.751,0.709,1.24,1.06,-1.18,0.779,1.08,-0.509 (inactive)
COC(=O)C1=CC(c2ccc(CO)cc2)=CC(c2cccs2)N(Cc2cccc(OC(F)(F)F)c2)C=C1C(=O)OC (stereo not given),2.15,1.23,0.409,0.97,0.289,-0.316,1.49,0.0703,1.4,-0.926 (inactive)
O=C(NCc1ccccc1)[C@@]1(Cc2ccccc2)COC(c2ccc(OCCCO)cc2)=N1,2.46,1.17,0.773,0.838,0.0985,-0.238,-1.56,-0.554,0.449,-0.603 (inactive)
